High-throughput results as filed in PubChem BioAssay.
Only some compounds are listed: those with a hit (about 12% of all), similar ones and a draw of the others.
USP30 inh: blocks human USP30 ubiquitin-rhodamine cleavage; Q70CQ3; purified USP30, Ub-rhodamine cleavage fluorescence; inhibition, % at 25 µM; actives 5.3% (n = 47,000)
USP17 inh: human USP17-like deubiquitinase inhibition. purified USP17, Ub-rhodamine cleavage fluorescence, 3 h. actives 6.5% (n = 47,000). inhibition, % at 50 µM. A8MUK1. AID 1645855
OTUD3 inh: inhibitors of human OTUD3 deubiquitinase; Q5T2D3; purified OTUD3, Ub-rhodamine fluorescence, 2 h; inhibition, % at 25 µM; actives 0.7% (n = 47,000); AID 1645858
USP28 block: blocks human USP28 ubiquitin-rhodamine cleavage; purified USP28, Ub-rhodamine cleavage fluorescence, 30 min; actives 3% (n = 47,000); Q96RU2; inhibition, % at 25 µM
Target sequence (Q96RU2 whole entry, looked up): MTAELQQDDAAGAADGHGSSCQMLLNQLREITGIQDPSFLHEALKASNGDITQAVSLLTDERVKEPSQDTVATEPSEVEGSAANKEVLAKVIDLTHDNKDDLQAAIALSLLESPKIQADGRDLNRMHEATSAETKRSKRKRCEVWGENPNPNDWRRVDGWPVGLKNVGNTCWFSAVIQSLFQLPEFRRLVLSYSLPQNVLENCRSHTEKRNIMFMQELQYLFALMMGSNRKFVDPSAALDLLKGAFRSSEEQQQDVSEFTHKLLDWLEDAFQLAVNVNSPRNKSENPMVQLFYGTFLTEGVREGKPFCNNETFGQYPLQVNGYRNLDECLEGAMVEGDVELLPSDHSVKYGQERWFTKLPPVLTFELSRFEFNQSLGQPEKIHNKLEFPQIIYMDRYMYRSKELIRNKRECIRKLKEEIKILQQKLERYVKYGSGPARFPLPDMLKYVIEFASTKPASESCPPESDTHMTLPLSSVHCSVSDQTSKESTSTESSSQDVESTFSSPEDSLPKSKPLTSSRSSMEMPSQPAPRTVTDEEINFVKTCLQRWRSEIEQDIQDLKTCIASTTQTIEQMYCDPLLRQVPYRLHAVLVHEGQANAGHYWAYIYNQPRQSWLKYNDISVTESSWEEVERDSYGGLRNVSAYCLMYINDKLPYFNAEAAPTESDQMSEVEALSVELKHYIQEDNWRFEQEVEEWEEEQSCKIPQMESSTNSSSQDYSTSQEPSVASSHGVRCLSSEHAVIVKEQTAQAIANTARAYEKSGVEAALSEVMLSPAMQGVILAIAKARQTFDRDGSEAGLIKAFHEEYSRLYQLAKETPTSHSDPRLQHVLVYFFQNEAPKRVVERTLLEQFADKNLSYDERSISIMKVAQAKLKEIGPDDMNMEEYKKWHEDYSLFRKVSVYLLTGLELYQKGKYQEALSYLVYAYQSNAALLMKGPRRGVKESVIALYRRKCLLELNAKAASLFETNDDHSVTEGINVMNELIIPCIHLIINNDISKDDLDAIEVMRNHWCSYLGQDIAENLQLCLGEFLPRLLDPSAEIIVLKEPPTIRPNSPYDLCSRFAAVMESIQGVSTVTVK
* hit, by the source's call; i = inactive; · = no result given. Cut-off read from the data, not from the text of the source: active = inhibition above about 30%; inactive = the rest.

SMILES	USP30 inh	USP17 inh	OTUD3 inh	USP28 block
CN1CCN(C(=O)c2cc(-c3ccn(-c4ccccc4)n3)n3ccccc23)CC1	i	-156	-251	-156
Cc1nc(-c2cccc(NC(=O)c3ccccc3Cl)c2)no1	18	5	15	52*
CCCc1nc2sc3c(NCCN4CCOCC4)ncnc3c2c2c1CCC2	-24	-11	-2	80*
COc1cccc(NC(=O)c2cn(C)nc2S(=O)(=O)N2CCCCC2)c1	7	8	8	12
O=C(Nc1ccc(F)cc1F)N1CCCCCC1c1cccs1 (centres undefined)	1	-2	-1	-10
Cc1ccc(-c2cn(CC(=O)NCc3cccc(F)c3)c(=O)o2)cc1	56*	77*	0	28
Cc1cccc(OCCCSc2nc3ccc(C)cc3[nH]2)c1	24	22	15	28
CC(=O)Nc1ccc(-n2cnc(C(=O)NC(C)c3ccccc3)c2)nc1 (centres undefined)	19	64*	7	10
COc1cccc(CNC(=O)C2CCCN(S(=O)(=O)N3CCCCCC3)C2)c1OC (centres undefined)	15	5	13	9
COc1ccccc1C1=NC(c2ccc(C)cc2)N=C1C (centres undefined)	24	32*	5	6
COc1ccccc1Oc1nc(-c2ccccc2)cc(C)c1S(C)(=O)=O	14	28	7	37*
O=c1[nH]c(C2CCN(S(=O)(=O)c3ccc(S(=O)(=O)NC4CCCCC4)cc3)CC2)nc2c1nnn2Cc1c(F)cccc1Cl	59*	17	15	55*
CCOC(=O)C1CCCN(C(=O)C(=O)c2cn(CC(=O)N3CCCCC3)c3ccccc23)C1 (centres undefined)	0	34*	3	8
CCn1cc2nc(SCC(=O)NC3CCCC3)n(Cc3ccc(OC)cc3)c(=O)c2n1	8	-2	0	-5
O=C(CSc1nnc(-c2ccccc2F)n1CCc1ccccc1)c1c[nH]c2ccccc12	-45	-51	-22	-44
COc1ccc(NS(=O)(=O)c2cc(OC)ccc2NC(=O)c2cc3c(s2)CCC3)cc1	-17	31*	7	0
O=C(C[n+]1cc(-c2ccccc2)n2c1CCC2)c1cccc([N+](=O)[O-])c1	31*	-11	15	15
COc1cccc(NC(=O)c2nc(C)n(C3CCN(C(C)=O)CC3)c2C)c1	-45	-14	-4	-10
CN(C(=O)CCS(=O)(=O)c1ccc2c(c1)SCC(=O)N2)C1CCCCC1	-68	·	-10	-15
Cc1ncc(-c2ccc(C)c(S(=O)(=O)Nc3ccc(-c4ccno4)cc3)c2)o1	-25	0	0	-6
COc1ccc(CC(=O)Nc2cc(-c3cn4cccnc4n3)ccc2C)cc1	-177	37*	-48	-105
Cn1c(CCc2ccccc2NS(=O)(=O)c2cccc(C#N)c2)nc2ccccc21	-7	4	-2	3
COc1cccc(C2CC(=O)Nc3ccsc32)c1OCc1ccccc1 (centres undefined)	41*	29	13	24
COc1cc(OC)c2c(=O)cc(-c3ccccc3)oc2c1	-3	-3	-6	1
Cc1ccc2[nH]c3c(=O)n(CCN4CCCC4)cnc3c2c1	5	5	11	13
SMILES	USP30 inh	USP17 inh	OTUD3 inh	USP28 block
O=c1ccc(-c2noc(Cc3c(F)cccc3Cl)n2)c[nH]1	27	16	14	93*
CCOC(=O)c1ccc(NC(=O)C[n+]2cc(-c3ccc(Cl)cc3)n3c2CCC3)cc1	51*	9	24	35*
COc1cc(-n2c(=O)c3ccccc3n(CC(=O)NCCc3ccccc3)c2=O)cc(OC)c1OC	35*	17	19	13
CCCCCCCCCCCC1=C(O)C(=O)C=C(O)C1=O	97*	100*	94*	98*
O=c1[nH]c2ccccc2cc1CN(c1ccccc1)S(=O)(=O)c1ccc(Cl)cc1	-1	48*	0	-3
CN(C)CC(=O)N1CCc2ccccc2C(c2ccccc2)C1 (centres undefined)	1	2	-2	0
O=C(OC(C(=O)c1c[nH]c2ccccc12)c1ccccc1)c1cccc(Oc2ccccc2)c1 (centres undefined)	-48	-68	-24	-10
COc1ccc(C(=O)Nc2ccc3c(N4CCOCC4)ncnc3c2)cc1	-19	-12	-12	3
O=C(COc1ccc(F)cc1)Nc1cc(F)c2nc(N3CCOCC3)ccc2c1	-4	51*	-14	-1
CCCc1noc(-c2ccnc(-n3ncc(C(=O)N4CCCCC4)c3C)c2)n1	16	10	11	12
O=c1c2ccc(Cl)cc2ncn1Cc1csc(-c2ccccc2)n1	0	27	11	20
Cc1nn(-c2nc3ccccc3o2)c2c1C(c1ccccc1F)CC(=O)N2 (centres undefined)	5	-3	1	-1
O=C(Nc1ccc(F)c(F)c1)c1cnc(N2CCOCC2)nc1	3	7	10	11
Cc1ccc(NC(=O)c2ccc(N3CCOCC3)nn2)cc1F	2	71*	13	26
Fc1ccc(NCc2nc3ccccc3n2Cc2ccccc2)cc1	42*	14	18	33*
CCn1ccnc1N1CCN(C(=O)c2ccc(OC(C)C)cc2)CC1	-21	-32	-10	-19
CC(OC(=O)c1ccc(N2CCCC2=O)cc1)C(=O)Nc1ccc2c(c1)OCCO2 (centres undefined)	20	43*	4	6
O=C(Cn1c(=O)n(CCC(=O)N2CC=C(c3ccccc3)CC2)c(=O)c2ccccc21)NCc1ccco1	28	63*	20	25
CCCN(CC(=O)Nc1ccc2c(c1)OCCO2)S(=O)(=O)c1cccc(C(F)(F)F)c1	-21	9	-1	-3
COc1ccc(-c2cc(-c3nnc(COC(=O)CC4CCCC4)o3)c3ccccc3n2)cc1OC	-48	3	-4	-4
COc1ccc(NC(=O)[C@H](C)NC(=O)c2cc3c(OC)cccc3[nH]2)cc1Cl	70*	86*	88*	74*
O=C(Nc1cccc(F)c1)c1cc(-c2ccncc2)n(-c2ccc(F)cc2)n1	15	6	3	2
CCc1nc2ccc(C(=O)NCc3ccc(OC)cc3)cc2nc1CC	-7	12	2	11
O=c1c(NCc2ccccc2Cl)nccn1Cc1ccc(F)cc1	30*	19	26	30*
Cn1cc(C(=O)NCc2ccc3c(c2)OCO3)c(S(=O)(=O)N2CCCCCC2)n1	-7	-7	6	3
O=C(COc1ccc(Cl)cc1)Nc1ccc(-c2cn3cccnc3n2)cc1	-149	35*	-57	17
